Assay [1] can be described thus: Cell Viability - BJ (AID 421; calls by dose curve;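 note: potency is the fitted concentration of half-maximal effect; cells exposed to compound for 40 hours at 37 °C before readout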). Particulars: BJ fibroblast viability, qHTS. An outline of the steps: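 Normal human BJ foreskin fibroblasts, 1500/well in complete medium, treated 40 hr at 37 °C. Cellular ATP by CellTiter-Glo luminescence; normalized to DMSO and 100 uM tamoxifen, AC50 from Hill fit.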
(qHTS replaces the single test concentration by a dilution series.)

A short description of assay [2]: Cell Viability - HUV-EC-C (AID 542).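 Note: cells exposed to compound for 40 hours; % is set by controls: 0 for no effect and ±100 for the full control effect; nearly all actives have a fitted effect of over 35% in size.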 Particulars: HUV-EC-C endothelial cell viability, qHTS; series mostly up to 92.2 µM. The method, boiled down:
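Decrease in cellular ATP, quantified by luciferase luminescence, reflects toxicity in normal human vascular endothelial HUV-EC-C cells given compound for 40 hr in complete culture medium. Values are AC50s from concentration-response curves.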

The nature of assay [3]: Cellular Toxicity (caspase-3) HUV-EC-C (AID 656). Particulars: HUV-EC-C cells, caspase-3 activation (apoptosis), vehicle = 0, 100 µM tamoxifen = 100%; series mostly up to 92.2 µM. The method, boiled down: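 Read-out: luminescence proportional to caspase 3/7 activity, measured 20 min after adding Caspase-Glo 3/7 reagent. Cells (HUV-EC-C) had received compound for 16 hr at 37°C. Increases relative to DMSO and 100 uM tamoxifen gave concentration-response AC50 values.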

The nature of assay [4]: Cellular Toxicity (caspase-3) MRC-5 (AID 659). Particulars: MRC-5 cells, luminescence, normalized: DMSO 0%, 10 µM staurosporine 100%; series mostly up to 91.7 µM. An outline of the steps:
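Luminescence from caspase-cleaved aminoluciferin substrate (Caspase-Glo 3/7, 1 hr RT) reports caspase 3/7 activity in MRC-5 lung fibroblasts after 16 hr compound exposure. Normalized to DMSO basal and 10 uM staurosporine as 100%; AC50 from Hill fits.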

A short description of assay [5]: Cellular Toxicity (caspase-3) Mesangial (AID 660).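 Note: cells exposed to compound for 16 h before the caspase read.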 Particulars: mesangial cells, normalized: DMSO 0%, 100 µM tamoxifen 100%; series mostly up to 91.7 µM. An outline of the steps: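 Concentration-response qHTS: compound-induced rise in caspase 3/7 luminescence in human mesangial cells after 16 h, normalized to DMSO and 100 uM tamoxifen controls.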
Assay [6] in a line: Cellular Toxicity (caspase-3) SK-N-SH (AID 661). Particulars: SK-N-SH caspase-3 activation, qHTS; series mostly up to 91.7 µM. An outline of the steps:
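Caspase 3/7 activation is measured as a luminescence increase from aminoluciferin released by substrate cleavage in SK-N-SH cells after 16 hr compound treatment; values are AC50 from concentration-response curves.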

Assay [7] is described as follows: Cellular Toxicity (caspase-3) Hek293 (AID 664).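 Note: cells exposed to compound for 16 h at 37 °C before readout.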 Particulars: HEK293 caspase-3 activation, DMSO = 0%, 100 µM tamoxifen = 100%; at 92.2 µM (top of the series). The method, boiled down:
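Activation of caspase-3/7 is measured as increased luminescence from cleaved peptide-aminoluciferin substrate in HEK293 cells treated 16 hours at 37 °C. AC50 values come from Hill-equation fits of concentration-response data.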

Assay [8] in a line: Cellular Toxicity (caspase-3) NIH 3T3 (AID 666).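 Note: caspase signal read after 16 h compound exposure; 0% = DMSO basal and 100% = 100 µM tamoxifen stimulation.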 Particulars: NIH 3T3 caspase-3 activation, apoptosis/toxicity; series mostly up to 92.2 µM. An outline of the steps:
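Concentration-response qHTS in NIH 3T3 mouse fibroblasts scores caspase-3/7 activation as rising luminescence after 16 hr compound exposure. Signals are scaled between DMSO-only and 100 uM tamoxifen.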

Assay [9] can be described thus: MultiTox-Fluor Cytotoxicity Assay - LYMP1-001 - Dead Cells (AID 946).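 Note: 0% = DMSO and 100% = tetraoctylammonium bromide.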 Particulars: LYMP1-001 lymphoblastoid cells, dead-cell protease fluorescence; series mostly up to 92.2 µM. An outline of the steps:
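LYMP1-001 lymphoblastoid cells (2500/well) treated 16 h at 37 C. Dead-cell protease cleavage of bis-AAF-R110 read at Ex/Em 485/520. Normalized to DMSO and 15 uM tetraoctylammonium bromide; AC50 from Hill fits.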

The nature of assay [10]: Cell Viability - LYMP1-002 - Assay at 16 hr (AID 948).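 Note: 0% = DMSO alone and full effect = 92 µM tetraoctylammonium bromide.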 Particulars: LYMP1-002 lymphoblastoid cell viability; series mostly up to 92.2 µM. The method, boiled down: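 Acute cytotoxicity is scored as a concentration-dependent fall in intracellular ATP in a human lymphoblastoid line (LYMP1-002) after 16 hr compound exposure at 37 C, measured by luciferase luminescence.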
Assay [11] in a line: MultiTox-Fluor Cytotoxicity Assay - LYMP1-003 - Live Cells (AID 962).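 Note: 0% = DMSO only and full loss = 92 µM tetraoctylammonium bromide; cytotoxic hits lower the live-cell protease signal.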 Particulars: LYMP1-003 lymphoblastoid cells, MultiTox-Fluor live-cell protease fluorescence; series mostly up to 92.2 µM. The method, boiled down:
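Cells plated at 2500 per well and incubated 5 hr; compounds added and incubated 16 hr at 37 C; MultiTox-Fluor reagent added for 60 min at room temperature; fluorescence of liberated AFC measured at 405/510 nm.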

A short description of assay [12]: Cell Viability - LYMP2-003 (AID 965).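 Note: cells exposed to compounds for 24 h before reading; nearly all actives have a fitted effect of over 50% in size.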 Note: potency is the fitted concentration of half-maximal effect. Particulars: LYMP2-003 lymphoblastoid cell viability; series mostly up to 92.2 µM. The method, boiled down:
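Acute cytotoxicity is scored as a concentration-dependent drop in intracellular ATP, measured by luciferase luminescence in human lymphoblastoid cells treated for 24 hours at 37 C. AC50 values derive from Hill-equation modelling.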

Assay [13] can be described thus: Cell Viability - LYMP2-013 (AID 970).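 Note: cells exposed to compound for 24 h at 37 °C; nearly all actives have a fitted effect of over 55% in size.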 Note: potency is the fitted concentration of half-maximal effect. Particulars: LYMP2-013 lymphoblastoid cells viability; series mostly up to 92.2 µM. An outline of the steps: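 Acute toxicity was measured in human lymphoblastoid cells (2500/well) exposed to compound titrations for 24 hr, with ATP luminescence (CellTiter-Glo) as read-out and AC50 fitted by Hill equation.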
Assay [14] in a line: Cell Viability - LYMP2-015 (AID 971). Note: nearly all actives have a fitted effect of over 55% in size. Note: potency is the fitted concentration of half-maximal effect. Particulars: LYMP2-015 lymphoblastoid cell viability; series mostly up to 92.2 µM. An outline of the steps: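 Acute toxicity was scored as a concentration-dependent drop in intracellular ATP in lymphoblastoid cells after 24 hr compound exposure in complete medium. Detection used CellTiter-Glo luciferase luminescence.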
Assay [15] is described as follows: Cell Viability - LYMP2-017 (AID 972).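 Note: cells exposed to compound for 24 hours at 37 °C; nearly all actives have a fitted effect of over 55% in size.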 Note: potency is the fitted concentration of half-maximal effect. Particulars: LYMP2-017 lymphoblastoid cell viability; series mostly up to 92.2 µM. An outline of the steps: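 Steps: plate 2500 lymphoblastoid cells per well; incubate 5 hr at 37 C; add compound across a concentration series and incubate 24 hr at 37 C; add CellTiter-Glo and read luminescence after 30 min at room temperature; fit Hill curves for AC50.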

Assay [16] can be described thus: Cell Viability - LYMP2-007 (AID 979).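 Note: cells exposed to compound for 24 h before reading; nearly all actives have a fitted effect of over 60% in size.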 Note: potency is the fitted concentration of half-maximal effect. Particulars: LYMP2-007 lymphoblastoid cell viability; series mostly up to 92.2 µM. An outline of the steps:
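Acute toxicity is scored as a concentration-dependent fall in intracellular ATP in human lymphoblastoid cells treated 24 hr at 37 C, measured by luciferase luminescence; Hill-equation modelling yields AC50.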

Assay [17] is described as follows: qHTS Assay for Identification of Small Molecule Inducers of Hypoxia Response (AID 2120; active = well fitted curve in the direction sought with a large enough effect in the signal ratio, with a control signal flat, not every such curve was filed as active; the % refers to the signal ratio; note: 0% is about no effect). Particulars: hypoxia response reporter cells, beta-lactamase ratio readout; series mostly up to 104 µM. An outline of the steps:
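Induction of beta-lactamase reporter activity was measured in CellSensor HRE-bla ME-180 cells after 17 h compound treatment at 37 degrees C, using CCF4 substrate and the 460nm/530nm emission ratio to derive AC50 values.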

For assay [18], the target named is Peroxisome proliferator-activated receptor alpha (Homo sapiens) (UniProt Q07869). Put plainly: qHTS assay for small molecule agonists of the peroxisome proliferator-activated receptor alpha (PPARalpha) signaling pathway (AID 651778). Note: % of control where 0% means no effect. Particulars: PathHunter PPARalpha complementation, chemiluminescence, 6 h; hits give high values. An outline of the steps: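 Cells plated at 2,000/well and held overnight at 37 C, 5% CO2, then compound added by pin tool for 6 hr; after PathHunter detection reagent and 60 min at room temperature, chemiluminescence from enzyme complementation was read.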
Sequence of Peroxisome proliferator-activated receptor alpha (Homo sapiens) (Q07869 whole entry, looked up): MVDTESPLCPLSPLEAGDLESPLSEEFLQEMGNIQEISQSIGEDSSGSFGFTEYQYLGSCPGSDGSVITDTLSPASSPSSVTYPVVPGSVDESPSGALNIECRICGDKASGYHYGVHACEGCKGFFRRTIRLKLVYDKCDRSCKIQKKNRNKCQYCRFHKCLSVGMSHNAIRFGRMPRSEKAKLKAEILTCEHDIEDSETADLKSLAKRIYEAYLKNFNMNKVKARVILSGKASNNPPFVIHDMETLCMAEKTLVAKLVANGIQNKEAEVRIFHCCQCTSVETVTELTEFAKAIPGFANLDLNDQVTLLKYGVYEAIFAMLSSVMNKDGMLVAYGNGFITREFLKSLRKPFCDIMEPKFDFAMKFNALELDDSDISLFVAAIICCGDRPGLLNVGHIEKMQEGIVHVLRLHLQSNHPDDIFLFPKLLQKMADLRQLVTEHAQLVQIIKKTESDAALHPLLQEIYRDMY

Assay [19] in a line: qHTS assay for small molecule agonists of the antioxidant response element (ARE) signaling pathway measured by Nrf2-dependant transcriptional activity - cell viability counter screen (AID 720653; active = well fitted curve in the direction sought with a large enough effect in the repeat runs; an effect the other way counts as inactive or inconclusive; note: % is set by controls: 0 for no effect and ±100 for the full control effect). Particulars: ARE-bla HepG2 viability, CellTiter-Glo ATP luminescence, 16 h; hits give low values. The method, boiled down: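 ARE-bla HepG2 cells (2,000/well) rested 5 hrs at 37C/5% CO2, then exposed to compounds in DMSO for 16 hrs. Viability was read in the same wells as intracellular ATP by luminescence, 30 min at room temperature after reagent addition.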

A short description of assay [20]: qHTS assay for cell viability of the p53RE-bla HCT-116 cell line (AID 743292). Note: % is set by controls: 0 for no effect and ±100 for the full control effect; nearly all actives have a fitted effect of over 55% in size. Particulars: p53RE-bla HCT-116 viability, ATP luminescence, 16 h; series mostly up to 95 µM. An outline of the steps: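 ATP-based luminescence, 16 h compound exposure at 37 C, p53RE-bla HCT-116 cells at 4,000/well.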

Several values for one entry are separate records, joined by “and”; a condition that tells them apart may be missing. Equal entries are not always repeated. Values without a mark were called inactive. Inconclusive results are not listed. Activity calls are given as the source filed them. Unless noted, calls come from the whole dose curve; as a rule, active = well fitted curve in the direction sought with a large enough effect; inconclusive = small, poorly fitted or top-dose-only effect, or another doubt; inactive = no such curve, though single readings can be large; an effect the other way counts as inactive or inconclusive.

As to `Clc1ccc(C(Cl)(Cl)Cl)cc1Cl`, the Potency in [1] is greater than 92 µM. The Potency entry in assay [2], in assay [6], in assay [8], in [12], in assay [13] and in assay [14] was “inactive” each time. Also, the Potency result in [15], in assay [16], in [17] and in assay [20] was “inactive” throughout. Also, the call in assay [3], in assay [4], in assay [5], in assay [9], in assay [10] and in assay [11] was inactive. The caspase-3 activation in assay [7] was 1.11%. Besides, the values for the max response in assay [18] and in assay [19] were 1.82% and -18%, respectively.

In the case of `O=[N+]([O-])c1cc(Cl)c(Cl)cc1Cl`, the Potency in assay [1] was greater than 92 µM. Besides, the Potency entry in [2], in [6], in assay [8], in assay [12], in assay [13] and in assay [14] was “inactive” throughout. The Potency result in [15], in assay [16], in assay [17] and in assay [20] was “inactive” each time. The outcome in assay [3], in [4], in assay [5], in [9], in assay [10] and in assay [11] was inactive. In [7], the caspase-3 activation was -4.07%. For the same molecule, the max response is -8.71% in assay [18] and -7.17% in assay [19].

For the molecule `N#C/C(N)=C(/N)C#N`, the Potency in assay [1] was greater than 92 µM. In addition, the Potency result in assay [2], in [6], in assay [8], in assay [12], in [13] and in assay [14] was “inactive” in each case. Moreover, the Potency result in assay [15], in assay [16], in [17] and in assay [20] was “inactive” in each case. The call in assay [3], in [4], in assay [5], in [9], in assay [10] and in assay [11] was inactive. Moreover, in assay [7], the caspase-3 activation was -2.4%. Also, the max response in assay [18] is -0.162%; in [19] it was -10.7%.

With `ClCCBr`, in assay [1], the Potency is greater than 92 µM. Further, the Potency result in assay [2], in assay [6], in assay [8], in [12], in assay [13] and in assay [14] was “inactive” in each case. Besides, the Potency entry in [15], in assay [16], in [17] and in assay [20] was “inactive” in each case. Also, the molecule was classed as inactive in [3], in assay [4], in assay [5], in assay [9], in [10] and in assay [11]. In assay [7], the caspase-3 activation is -0.69%. The max response is 0.115% in [18] and -7.21% in assay [19].

Regarding `CCCCOC(C)=O`, the Potency in assay [1] is greater than 92 µM. Further, the Potency entry in [2], in assay [6], in assay [8], in assay [12], in assay [13] and in [14] was “inactive” throughout. Moreover, the Potency result in [15], in assay [16], in assay [17] and in assay [20] was “inactive” throughout. For the same molecule, the call in [3], in assay [4], in [5], in assay [9], in [10] and in assay [11] was inactive. Further, in [7], the caspase-3 activation is -0.0829%. For the same molecule, the max response in [18] is -4.39%; in assay [19] it was 10.3%.

Take `OC[P+](CO)(CO)CO`: the Potency is greater than 92 µM in assay [1]; 25.1 µM (active) in assay [12]; 31.6 µM (active) in assay [13]; 15.8 µM (active) in assay [14]; 12.6 µM (active) in assay [15]; 15.8 µM (active) in assay [16]. Moreover, the Potency entry in [2], in [6], in assay [8], in assay [17] and in assay [20] was “inactive” throughout. Besides, the outcome in [3], in assay [4], in assay [5], in [9], in assay [10] and in [11] was inactive. Besides, the caspase-3 activation in assay [7] was 0.818%. Also, the max response in assay [18] was -6.87% and -1.39%; in [19], -17.6% and -11.9%.

For the origin of these results see PubChem BioAssay (NCATS).
